# Experiments:
# Assay in all cases: DAPPL (digital affinity profiling via proximity ligation, sequencing); 10 mM Tris-HCl pH 7.5, 50 mM NaCl, 1 mM DTT, 4% glycerol, room temperature, 30 min; GST-TFs on glutathione beads, 16-mer random dsDNA library, 0.1% formaldehyde crosslink after washing; high values mean tight binding
# Details in all cases: protein: recombinant; tags: N-terminal GST; dsDNA, one strand shown
# FLI1 = target: T1, FLI1 (Homo sapiens, UniProt Q01543 1-452)
# T1 sequence: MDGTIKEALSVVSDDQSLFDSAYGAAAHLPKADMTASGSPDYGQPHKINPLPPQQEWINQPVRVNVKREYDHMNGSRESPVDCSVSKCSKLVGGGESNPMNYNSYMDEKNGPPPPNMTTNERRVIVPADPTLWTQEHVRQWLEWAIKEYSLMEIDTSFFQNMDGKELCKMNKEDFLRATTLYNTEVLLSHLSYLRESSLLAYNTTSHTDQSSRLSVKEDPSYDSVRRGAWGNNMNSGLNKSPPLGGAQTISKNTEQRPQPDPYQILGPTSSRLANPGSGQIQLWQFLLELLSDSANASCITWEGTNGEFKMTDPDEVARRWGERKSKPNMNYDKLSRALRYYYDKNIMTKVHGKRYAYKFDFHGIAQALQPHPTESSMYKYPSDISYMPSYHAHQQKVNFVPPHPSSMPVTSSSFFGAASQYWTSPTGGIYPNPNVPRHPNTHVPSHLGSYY
# How it was run: (§1)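 After expression in yeast as GST fusions, human transcription factors were bound to glutathione beads, DNA-barcoded and mixed with a tag-only sample. The pools were incubated with 200 nmole of a 16-mer random double-stranded DNA library in Tris/NaCl/DTT/glycerol buffer (30 min, room temperature), washed and crosslinked with 0.1% formaldehyde. Proximity ligation with BsaI/T4 ligase ran for 1 h at 37 °C, before PCR amplification and sequencing on an Illumina NextSeq500. Binding signal is a hexamer's read frequency for a factor divided by its frequency for the tag-only sample.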
# ELK1 = target: T2, ELK1 (Homo sapiens, UniProt P19419 1-428)
# T2 sequence: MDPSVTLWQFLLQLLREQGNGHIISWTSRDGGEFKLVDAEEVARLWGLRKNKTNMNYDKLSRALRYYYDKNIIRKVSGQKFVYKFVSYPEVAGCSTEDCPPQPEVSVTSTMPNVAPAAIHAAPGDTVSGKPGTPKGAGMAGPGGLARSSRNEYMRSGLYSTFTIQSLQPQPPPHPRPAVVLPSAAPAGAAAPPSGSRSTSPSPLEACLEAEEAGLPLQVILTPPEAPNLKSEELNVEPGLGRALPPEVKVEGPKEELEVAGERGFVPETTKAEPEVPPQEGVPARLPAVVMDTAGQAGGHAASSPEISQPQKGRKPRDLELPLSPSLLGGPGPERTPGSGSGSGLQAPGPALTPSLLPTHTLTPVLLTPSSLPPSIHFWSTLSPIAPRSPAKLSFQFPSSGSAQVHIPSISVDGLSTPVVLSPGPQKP
# How it was run: as §1
# GABPA = target: T3, GABPA (Homo sapiens, UniProt Q06546 1-454)
# T3 sequence: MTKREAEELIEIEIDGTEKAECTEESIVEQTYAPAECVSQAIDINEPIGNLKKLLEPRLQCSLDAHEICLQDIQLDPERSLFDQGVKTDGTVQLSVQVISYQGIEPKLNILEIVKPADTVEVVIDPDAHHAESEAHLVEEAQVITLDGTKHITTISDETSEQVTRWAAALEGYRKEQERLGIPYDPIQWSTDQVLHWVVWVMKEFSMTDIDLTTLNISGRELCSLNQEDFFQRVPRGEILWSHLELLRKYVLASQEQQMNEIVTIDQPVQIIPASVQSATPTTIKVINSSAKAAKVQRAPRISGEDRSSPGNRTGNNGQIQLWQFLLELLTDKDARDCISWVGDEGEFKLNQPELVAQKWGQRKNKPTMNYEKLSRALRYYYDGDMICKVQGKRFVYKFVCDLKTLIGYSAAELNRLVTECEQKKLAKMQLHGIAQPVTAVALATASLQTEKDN
# How it was run: as §1
# ERG = target: T4, ERG (Homo sapiens, UniProt P11308 1-479)
# T4 sequence: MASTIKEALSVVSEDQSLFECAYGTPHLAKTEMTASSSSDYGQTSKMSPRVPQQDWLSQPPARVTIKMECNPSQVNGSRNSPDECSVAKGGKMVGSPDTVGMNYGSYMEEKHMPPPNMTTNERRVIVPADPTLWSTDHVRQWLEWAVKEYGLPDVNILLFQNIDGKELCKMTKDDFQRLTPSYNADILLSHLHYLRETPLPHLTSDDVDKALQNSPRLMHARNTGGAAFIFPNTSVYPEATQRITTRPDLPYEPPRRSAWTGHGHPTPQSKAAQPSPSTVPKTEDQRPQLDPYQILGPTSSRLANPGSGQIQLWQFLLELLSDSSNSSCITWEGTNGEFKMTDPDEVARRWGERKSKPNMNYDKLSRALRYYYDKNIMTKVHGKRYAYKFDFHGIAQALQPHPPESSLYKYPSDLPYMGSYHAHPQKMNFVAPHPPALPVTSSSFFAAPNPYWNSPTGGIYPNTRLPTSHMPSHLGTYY
# How it was run: as §1
# ELF1 = ELF1 (Homo sapiens, UniProt P32519 1-619)
# How it was run: as §1
# EHF = target: T5, EHF (Homo sapiens, UniProt Q9NZC4 1-300)
# T5 sequence: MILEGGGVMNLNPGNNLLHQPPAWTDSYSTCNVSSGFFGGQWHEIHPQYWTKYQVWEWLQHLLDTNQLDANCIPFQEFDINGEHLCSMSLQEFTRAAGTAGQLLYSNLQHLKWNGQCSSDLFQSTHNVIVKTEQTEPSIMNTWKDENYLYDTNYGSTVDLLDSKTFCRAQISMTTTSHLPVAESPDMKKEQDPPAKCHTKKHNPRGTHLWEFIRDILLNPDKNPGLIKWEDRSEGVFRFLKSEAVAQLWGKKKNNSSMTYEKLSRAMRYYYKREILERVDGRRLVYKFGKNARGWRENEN
# How it was run: as §1
# SPI1 = SPI1 (Homo sapiens, UniProt P17947 1-270)
# How it was run: as §1
# SPIB = SPIB (Homo sapiens, UniProt Q01892 1-262)
# How it was run: as §1
# ELK3 = target: T6, ELK3 (Homo sapiens, UniProt P41970 1-407)
# T6 sequence: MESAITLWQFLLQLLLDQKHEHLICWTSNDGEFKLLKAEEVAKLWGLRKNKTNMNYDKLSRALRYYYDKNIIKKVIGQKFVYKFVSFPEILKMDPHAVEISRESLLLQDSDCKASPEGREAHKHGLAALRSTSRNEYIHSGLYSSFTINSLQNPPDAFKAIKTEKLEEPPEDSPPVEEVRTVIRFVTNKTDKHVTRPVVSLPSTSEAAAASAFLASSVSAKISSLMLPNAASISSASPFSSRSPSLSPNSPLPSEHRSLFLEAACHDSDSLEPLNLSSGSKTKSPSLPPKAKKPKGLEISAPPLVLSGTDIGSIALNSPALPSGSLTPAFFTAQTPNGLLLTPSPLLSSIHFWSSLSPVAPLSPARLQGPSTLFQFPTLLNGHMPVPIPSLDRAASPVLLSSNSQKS
# How it was run: as §1
# FEV = target: T7, FEV (Homo sapiens, UniProt Q99581 1-238)
# T7 sequence: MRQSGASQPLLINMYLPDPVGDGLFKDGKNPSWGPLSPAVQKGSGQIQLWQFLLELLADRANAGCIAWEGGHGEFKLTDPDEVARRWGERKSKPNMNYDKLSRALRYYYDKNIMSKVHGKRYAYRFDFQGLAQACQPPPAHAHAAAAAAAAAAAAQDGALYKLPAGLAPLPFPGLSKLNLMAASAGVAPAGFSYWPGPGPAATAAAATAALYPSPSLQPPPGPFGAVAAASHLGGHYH
# How it was run: as §1
# ETV5 = ETV5 (Homo sapiens, UniProt P41161 1-510)
# How it was run: as §1
# SPIC = target: T8, SPIC (Homo sapiens, UniProt Q8N5J4 1-248)
# T8 sequence: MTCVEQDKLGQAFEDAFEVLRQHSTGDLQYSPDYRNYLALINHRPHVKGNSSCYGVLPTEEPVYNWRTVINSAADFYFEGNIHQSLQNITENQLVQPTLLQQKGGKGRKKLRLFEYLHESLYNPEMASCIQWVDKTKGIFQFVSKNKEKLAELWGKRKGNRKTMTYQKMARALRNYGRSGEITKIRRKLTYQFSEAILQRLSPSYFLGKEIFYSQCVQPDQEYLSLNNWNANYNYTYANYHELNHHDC
# How it was run: as §1
# ELF4 = ELF4 (Homo sapiens, UniProt Q99607 1-663)
# How it was run: as §1
# ELK4 = target: T9, ELK4 (Homo sapiens, UniProt P28324-2 1-405)
# T9 sequence: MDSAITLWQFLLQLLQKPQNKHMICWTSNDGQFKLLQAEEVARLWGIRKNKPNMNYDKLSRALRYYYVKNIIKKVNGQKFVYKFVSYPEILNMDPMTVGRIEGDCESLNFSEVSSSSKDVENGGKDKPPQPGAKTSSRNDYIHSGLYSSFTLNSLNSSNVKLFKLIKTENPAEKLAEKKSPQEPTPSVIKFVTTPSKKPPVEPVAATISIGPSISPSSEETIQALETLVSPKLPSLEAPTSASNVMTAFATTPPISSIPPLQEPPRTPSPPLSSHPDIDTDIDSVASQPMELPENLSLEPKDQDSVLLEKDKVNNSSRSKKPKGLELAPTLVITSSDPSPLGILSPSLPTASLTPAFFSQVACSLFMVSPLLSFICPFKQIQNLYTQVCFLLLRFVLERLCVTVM
# How it was run: as §1
# ETV2 = target: T10, ETV2 (Homo sapiens, UniProt O00321 1-342)
# T10 sequence: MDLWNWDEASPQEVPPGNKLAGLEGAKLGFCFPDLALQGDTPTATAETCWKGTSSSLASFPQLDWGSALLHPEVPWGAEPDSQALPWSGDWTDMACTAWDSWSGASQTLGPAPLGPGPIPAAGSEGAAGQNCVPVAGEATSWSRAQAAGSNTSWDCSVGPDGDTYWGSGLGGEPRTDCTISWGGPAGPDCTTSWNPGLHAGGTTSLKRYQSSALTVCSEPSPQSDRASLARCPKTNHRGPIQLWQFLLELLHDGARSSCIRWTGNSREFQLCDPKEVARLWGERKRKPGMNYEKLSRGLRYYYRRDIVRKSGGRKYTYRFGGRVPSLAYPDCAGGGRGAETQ
# How it was run: as §1
# ELF3 = target: T11, ELF3 (Homo sapiens, UniProt P78545 1-371)
# T11 sequence: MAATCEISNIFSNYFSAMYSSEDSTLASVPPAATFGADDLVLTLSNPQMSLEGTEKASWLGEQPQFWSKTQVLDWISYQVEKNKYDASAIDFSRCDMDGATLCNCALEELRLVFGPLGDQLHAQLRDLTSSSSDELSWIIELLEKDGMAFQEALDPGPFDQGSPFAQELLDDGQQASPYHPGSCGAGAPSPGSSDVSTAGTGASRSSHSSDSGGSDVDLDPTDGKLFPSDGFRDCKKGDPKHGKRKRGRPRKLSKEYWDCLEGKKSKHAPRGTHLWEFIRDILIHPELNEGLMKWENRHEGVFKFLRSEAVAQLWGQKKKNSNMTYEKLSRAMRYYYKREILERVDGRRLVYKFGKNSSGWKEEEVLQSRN
# How it was run: as §1
# CRX = CRX (Homo sapiens, UniProt O43186 1-299)
# How it was run: as §1
# ETV1 = ETV1 (Homo sapiens, UniProt P50549 1-477)
# How it was run: as §1
# Chain of ELF1 (P32519 whole entry): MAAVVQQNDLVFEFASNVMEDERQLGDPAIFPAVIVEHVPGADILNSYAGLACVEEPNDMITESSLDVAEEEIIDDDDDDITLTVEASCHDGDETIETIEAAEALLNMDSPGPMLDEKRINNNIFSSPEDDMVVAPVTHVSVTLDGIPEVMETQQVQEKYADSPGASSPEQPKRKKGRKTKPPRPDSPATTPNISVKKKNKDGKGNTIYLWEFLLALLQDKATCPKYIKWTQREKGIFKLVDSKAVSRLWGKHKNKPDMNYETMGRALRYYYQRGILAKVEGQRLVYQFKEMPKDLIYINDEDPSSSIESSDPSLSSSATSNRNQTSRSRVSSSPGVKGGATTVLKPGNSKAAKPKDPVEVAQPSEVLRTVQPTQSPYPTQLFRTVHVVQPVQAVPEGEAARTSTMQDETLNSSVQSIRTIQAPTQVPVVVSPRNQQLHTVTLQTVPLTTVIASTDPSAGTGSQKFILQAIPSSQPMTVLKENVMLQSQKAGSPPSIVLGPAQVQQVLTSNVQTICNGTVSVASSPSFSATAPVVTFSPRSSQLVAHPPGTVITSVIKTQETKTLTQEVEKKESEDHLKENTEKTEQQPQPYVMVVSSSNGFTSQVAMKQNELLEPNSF
# Chain of SPIB (Q01892 whole entry): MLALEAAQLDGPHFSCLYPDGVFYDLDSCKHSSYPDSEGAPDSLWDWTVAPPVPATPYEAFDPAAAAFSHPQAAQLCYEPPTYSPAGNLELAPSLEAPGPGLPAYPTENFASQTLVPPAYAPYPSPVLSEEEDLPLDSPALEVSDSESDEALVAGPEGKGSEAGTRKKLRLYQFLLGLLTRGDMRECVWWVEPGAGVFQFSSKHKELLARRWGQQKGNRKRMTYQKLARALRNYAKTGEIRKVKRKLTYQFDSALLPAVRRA
# Chain of ETV5 (P41161 whole entry): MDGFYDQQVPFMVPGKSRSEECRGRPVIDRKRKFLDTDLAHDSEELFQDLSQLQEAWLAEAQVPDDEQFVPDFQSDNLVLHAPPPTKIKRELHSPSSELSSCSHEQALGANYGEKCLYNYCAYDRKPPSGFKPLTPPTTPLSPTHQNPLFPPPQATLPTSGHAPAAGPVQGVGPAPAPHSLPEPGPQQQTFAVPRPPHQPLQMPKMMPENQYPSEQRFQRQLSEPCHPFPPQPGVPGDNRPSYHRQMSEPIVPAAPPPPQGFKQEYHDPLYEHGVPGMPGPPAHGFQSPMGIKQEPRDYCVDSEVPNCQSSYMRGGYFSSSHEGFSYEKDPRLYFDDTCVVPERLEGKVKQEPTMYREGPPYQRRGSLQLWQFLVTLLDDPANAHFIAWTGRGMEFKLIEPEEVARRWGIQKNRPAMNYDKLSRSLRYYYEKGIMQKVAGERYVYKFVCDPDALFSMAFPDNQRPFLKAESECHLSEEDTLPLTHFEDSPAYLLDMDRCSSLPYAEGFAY
# Chain of ETV1 (P50549 whole entry): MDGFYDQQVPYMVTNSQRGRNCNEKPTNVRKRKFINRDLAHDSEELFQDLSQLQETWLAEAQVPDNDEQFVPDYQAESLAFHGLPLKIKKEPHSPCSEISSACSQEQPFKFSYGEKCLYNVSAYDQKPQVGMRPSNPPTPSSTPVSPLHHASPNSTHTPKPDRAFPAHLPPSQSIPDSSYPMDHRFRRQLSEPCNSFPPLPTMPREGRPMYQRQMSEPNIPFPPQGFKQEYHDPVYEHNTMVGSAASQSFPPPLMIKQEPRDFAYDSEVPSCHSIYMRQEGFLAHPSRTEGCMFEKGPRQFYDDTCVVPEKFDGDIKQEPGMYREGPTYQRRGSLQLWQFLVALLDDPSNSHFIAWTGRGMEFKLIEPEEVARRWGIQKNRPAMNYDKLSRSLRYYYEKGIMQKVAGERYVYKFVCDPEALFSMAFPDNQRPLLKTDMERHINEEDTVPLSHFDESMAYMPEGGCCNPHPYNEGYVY
# Chain of ELF4 (Q99607 whole entry): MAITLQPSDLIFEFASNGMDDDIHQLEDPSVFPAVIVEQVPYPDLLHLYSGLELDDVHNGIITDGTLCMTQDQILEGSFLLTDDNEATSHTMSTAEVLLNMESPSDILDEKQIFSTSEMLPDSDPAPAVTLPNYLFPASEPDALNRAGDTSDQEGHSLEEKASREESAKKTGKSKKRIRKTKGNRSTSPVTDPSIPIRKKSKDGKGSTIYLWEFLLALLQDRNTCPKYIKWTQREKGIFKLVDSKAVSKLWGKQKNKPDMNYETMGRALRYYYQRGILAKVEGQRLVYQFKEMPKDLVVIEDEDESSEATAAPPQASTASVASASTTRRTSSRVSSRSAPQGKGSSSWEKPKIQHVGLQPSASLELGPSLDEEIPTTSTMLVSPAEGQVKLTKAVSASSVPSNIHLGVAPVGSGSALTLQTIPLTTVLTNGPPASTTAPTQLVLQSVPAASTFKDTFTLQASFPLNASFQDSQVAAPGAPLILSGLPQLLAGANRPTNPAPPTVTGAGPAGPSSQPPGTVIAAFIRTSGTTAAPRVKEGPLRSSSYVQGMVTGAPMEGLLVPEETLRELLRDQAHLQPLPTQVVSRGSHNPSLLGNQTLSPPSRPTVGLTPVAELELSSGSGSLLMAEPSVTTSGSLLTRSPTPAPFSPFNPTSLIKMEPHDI
# Chain of CRX (O43186 whole entry): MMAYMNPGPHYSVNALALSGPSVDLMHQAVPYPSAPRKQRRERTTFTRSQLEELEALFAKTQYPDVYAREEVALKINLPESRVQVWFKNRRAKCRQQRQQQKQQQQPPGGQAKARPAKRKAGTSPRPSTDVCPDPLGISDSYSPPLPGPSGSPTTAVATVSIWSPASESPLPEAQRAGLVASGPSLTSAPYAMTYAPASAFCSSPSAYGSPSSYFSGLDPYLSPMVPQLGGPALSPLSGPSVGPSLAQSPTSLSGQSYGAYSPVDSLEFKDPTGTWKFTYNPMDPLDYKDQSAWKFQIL
Sequence,binding signal (FLI1),binding signal (ELK1),binding signal (GABPA),binding signal (ERG),binding signal (ELF1),binding signal (EHF),binding signal (SPI1),binding signal (SPIB),binding signal (ELK3),binding signal (FEV),binding signal (ETV5),binding signal (SPIC),binding signal (ELF4),binding signal (ELK4),binding signal (ETV2),binding signal (ELF3),binding signal (CRX),binding signal (ETV1)
TCACCC,"1.23 fold enrichment (6-mer frequency, TF over GST control)","1.23 fold enrichment (6-mer frequency, TF over GST control)","1.21 fold enrichment (6-mer frequency, TF over GST control)","1.13 fold enrichment (6-mer frequency, TF over GST control)","1.2 fold enrichment (6-mer frequency, TF over GST control)","1.06 fold enrichment (6-mer frequency, TF over GST control)","1.12 fold enrichment (6-mer frequency, TF over GST control)","1.2 fold enrichment (6-mer frequency, TF over GST control)","1.15 fold enrichment (6-mer frequency, TF over GST control)","1.15 fold enrichment (6-mer frequency, TF over GST control)","1.18 fold enrichment (6-mer frequency, TF over GST control)","1.13 fold enrichment (6-mer frequency, TF over GST control)","1.21 fold enrichment (6-mer frequency, TF over GST control)","1.16 fold enrichment (6-mer frequency, TF over GST control)","1.01 fold enrichment (6-mer frequency, TF over GST control)","1.16 fold enrichment (6-mer frequency, TF over GST control)","1.02 fold enrichment (6-mer frequency, TF over GST control)","1.18 fold enrichment (6-mer frequency, TF over GST control)"
CCCGGC,"1.15 fold enrichment (6-mer frequency, TF over GST control)","1.25 fold enrichment (6-mer frequency, TF over GST control)","1.1 fold enrichment (6-mer frequency, TF over GST control)","1.15 fold enrichment (6-mer frequency, TF over GST control)","1.17 fold enrichment (6-mer frequency, TF over GST control)","1.06 fold enrichment (6-mer frequency, TF over GST control)","1.13 fold enrichment (6-mer frequency, TF over GST control)","1.13 fold enrichment (6-mer frequency, TF over GST control)","1.22 fold enrichment (6-mer frequency, TF over GST control)","1.16 fold enrichment (6-mer frequency, TF over GST control)","1.15 fold enrichment (6-mer frequency, TF over GST control)","1.11 fold enrichment (6-mer frequency, TF over GST control)","1.19 fold enrichment (6-mer frequency, TF over GST control)","1.27 fold enrichment (6-mer frequency, TF over GST control)","1.07 fold enrichment (6-mer frequency, TF over GST control)","1.01 fold enrichment (6-mer frequency, TF over GST control)",,"1.19 fold enrichment (6-mer frequency, TF over GST control)"

# Source: PMC7862700, “An all-to-all approach to the identification of sequence-specific readers for epigenetic DNA modifications on cytosine”
